Experimental data from PubChem BioAssay (EPA / NIEHS).
Results filed as inconclusive are left out. The source made the active and inactive calls. Rule for the calls, unless noted: active = hit-call score of the fitted dose curve at least 0.9, where 1 is the maximum; inactive = score below 0.9.

How the values were obtained:
[1] = target: Retinoic acid receptor RXR-alpha (Homo sapiens) (UniProt P19793); assay: ATG_RXRa_TRANS: Attagene TRANS-FACTORIAL HepG2 Assay for human Retinoid X Receptor alpha (RXRa) (AID 2283012; active = hit-call score of the fitted dose curve at least 0.9, where 1 is the maximum)
Outline: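 Read-out: fluorescent reporter-transcript fragments quantified by capillary electrophoresis after RT-PCR. Transiently transfected HepG2 cells carrying GAL4-UAS reporters and NR-GAL4 chimeras were exposed to chemical for 24 h; activity scored as increase over DMSO.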

[2] = target: human Retinoid X Receptor beta (RXRb), RXRB (gene 6257) (UniProt P28702); assay: ATG_RXRb_TRANS: Attagene TRANS-FACTORIAL HepG2 Assay for human Retinoid X Receptor beta (RXRb) (AID 2283013; active = hit-call score of the fitted dose curve at least 0.9, where 1 is the maximum)
Outline: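 Read-out: reporter mRNA induction via RT-PCR plus capillary electrophoresis fluorescence, analysed as signal increase relative to DMSO. Cells were human HepG2, transiently transfected with GAL4-UAS reporter constructs and chimeric receptor-Gal4 fusions, dosed for 24 h.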

[3] = read-out: E-selectin (Homo sapiens) (UniProt P16581); assay: BSK_3C_Eselectin: BioMAP Diversity Plus: 3C Assay for Eselectin Biomarker Activity (AID 2283015); settings: primary human endothelial cells (HUVEC); actives raise or lower the signal
Outline: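 Human vascular endothelium from umbilical vein is exposed to test chemicals for 24 h. E-selectin levels are read by ELISA and compared with DMSO controls.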

[4] = read-out: Interleukin-1 alpha (IL1a), IL1A (gene 3552); assay: BSK_BE3C_IL1a: BioMAP Diversity Plus: BE3C Assay for Interleukin-1 alpha (IL1a) Biomarker Activity (AID 2283016); settings: primary human bronchial epithelial cells; actives raise or lower the signal
Outline: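 ELISA read-out of IL-1a from human lung bronchial epithelial primary cells, 24 h post-dose. Gain or loss of signal fitted relative to DMSO negative control.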

[5] = read-out: Monocyte Chemoattractant Protein-1 (MCP1), CCL2 (gene 6347); assay: BSK_3C_MCP1: BioMAP Diversity Plus: 3C Assay for Monocyte Chemoattractant Protein-1 (MCP1) Biomarker Activity (AID 2283017); settings: primary human endothelial cells (HUVEC); actives raise or lower the signal
Outline: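 Endothelial cells from human umbilical vein are dosed with chemical, cultured 24 h, then assayed for MCP-1 by ELISA; both increases and decreases are modelled against DMSO controls.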

[6] = read-out: Monocyte Chemoattractant Protein-1 (MCP1), CCL2 (gene 6347); assay: BSK_4H_MCP1: BioMAP Diversity Plus: 4H Assay for Monocyte Chemoattractant Protein-1 (MCP1) Biomarker Activity (AID 2283018); settings: primary human endothelial cells (HUVEC); actives raise or lower the signal
Outline: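 HUVEC primary cells, 24 h post-dose, MCP-1 by ELISA. Gain or loss of signal fitted bidirectionally vs DMSO baseline. Cytotoxicity: SRB stain (0.1% after 10% TCA fixation), read 560 nm, parallel cultures.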

[7] = read-out: Human Leukocyte Antigen - DR isotype (HLADR), HLA-DRA (gene 3122); assay: BSK_3C_HLADR: BioMAP Diversity Plus: 3C Assay for Human Leukocyte Antigen - DR isotype (HLADR) Biomarker Activity (AID 2283019); settings: primary human endothelial cells (HUVEC); actives raise or lower the signal
Outline: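 Endothelial cells from human umbilical vein are treated with test chemical; after 24 h, HLA-DR levels are measured by ELISA. Data are fitted in both directions using DMSO as the baseline.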

[8] = read-out: Monokine induced gamma interferon (MIG), CXCL9 (gene 4283); assay: BSK_3C_MIG: BioMAP Diversity Plus: 3C Assay for Monokine induced gamma interferon (MIG) Biomarker Activity (AID 2283021); settings: primary human endothelial cells (HUVEC); actives raise or lower the signal;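 for AC50: MIG protein level measured by immunoassay in the treated endothelial cultures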
Outline: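 HUVEC, 3C system; 24 h chemical exposure; MIG by ELISA; bidirectional fit vs DMSO baseline.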

[9] = BSK_3C_SRB: Viability Assessment in the BioMAP Diversity Plus: 3C Assay (AID 2283023); settings: primary human endothelial cells (HUVEC);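 note: cells read 24 h after compound dosing; fitted both ways against DMSO so a hit may be signal rise or drop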
Outline: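 Cells were dosed with chemical, cultured 24 h, fixed with 10% TCA, stained with 0.1% SRB and read at 560 nm. Human umbilical vein endothelium was used; DMSO served as negative control and baseline.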

[10] = read-out: Matrix Metallopeptidase 1 (MMP1), MMP1 (gene 4312); assay: BSK_BE3C_MMP1: BioMAP Diversity Plus: BE3C Assay for Matrix Metallopeptidase 1 (MMP1) Biomarker Activity (AID 2283024); settings: primary human bronchial epithelial cells; actives raise or lower the signal
Outline: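 ELISA read-out of MMP1 in human lung bronchial epithelial primary cultures, 24 h post-dose; bidirectional curve fit vs DMSO baseline, gain or loss of signal scored.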

[11] = BSK_3C_Vis: BioMAP Diversity Plus: 3C Assay for Morphology Visualization (AID 2283025); settings: primary human endothelial cells (HUVEC);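 note: fitted both ways so gain or loss versus DMSO counts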;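 for AC50: light microscopy image of cell morphology used as background control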
Outline: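 HUVEC, 3C system; light microscopy of morphology at 24 h post-dose. Bidirectional fit vs DMSO baseline. Secondary readout, background-control function.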

[12] = read-out: Pselectin, SELP (gene 6403); assay: BSK_4H_Pselectin: BioMAP Diversity Plus: 4H Assay for Pselectin Biomarker Activity (AID 2283026); settings: primary human endothelial cells (HUVEC); actives raise or lower the signal
Outline: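 HUVEC, 24 h chemical exposure; P-selectin read by ELISA. Bidirectional curve fit vs DMSO baseline; gain or loss of signal scored.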

[13] = BSK_4H_SRB: Viability Assessment in the BioMAP Diversity Plus: 4H Assay (AID 2283027); settings: primary human endothelial cells (HUVEC);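 note: cells exposed to compound for 24 h before staining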;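 for AC50: curves fitted both ways versus DMSO so AC50 may be loss or gain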
Outline: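 Cytotoxicity readout: sulforhodamine B (0.1%) staining of total protein after 10% TCA fixation, measured at 560 nm in human umbilical vein endothelium at 24 h. DMSO set the baseline; fitting was bidirectional.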

[14] = BSK_BE3C_SRB: Viability Assessment in the BioMAP Diversity Plus: BE3C Assay (AID 2283028); settings: primary human bronchial epithelial cells;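 for AC50: fitted both ways so AC50 may mark signal gain or loss versus DMSO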
Outline: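 Overt cytotoxicity was assessed as total protein in confluent human primary bronchial epithelial cultures 24 h after chemical addition, using 0.1% sulforhodamine B staining read at 560 nm.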

[15] = read-out: Thrombomodulin, THBD (gene 7056); assay: BSK_3C_Thrombomodulin: BioMAP Diversity Plus: 3C Assay for Thrombomodulin Biomarker Activity (AID 2283029); settings: primary human endothelial cells (HUVEC); actives raise or lower the signal
Outline: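 HUVEC, 3C conditions; compound 24 h; thrombomodulin by ELISA; bidirectional curve fit vs DMSO baseline; parallel SRB total-protein staining for cytotoxicity.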

[16] = read-out: Urokinase-type plasminogen activator receptor (uPAR), PLAUR (gene 5329); assay: BSK_4H_uPAR: BioMAP Diversity Plus: 4H Assay for Urokinase-type plasminogen activator receptor (uPAR) Biomarker Activity (AID 2283030); settings: primary human endothelial cells (HUVEC); actives raise or lower the signal
Outline: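 Chemicals are dosed onto human vascular endothelial primary cells (umbilical vein). After 24 h, uPAR is read by ELISA. Gain or loss of signal is fitted relative to DMSO.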

[17] = target: human RAR-related Orphan Receptor gamma (RORg), RORC (gene 6097) (UniProt P51449); assay: ATG_RORg_TRANS: Attagene TRANS-FACTORIAL HepG2 Assay for human RAR-related Orphan Receptor gamma (RORg) (AID 2283011; active = hit-call score of the fitted dose curve at least 0.9, where 1 is the maximum)
Outline: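 Activity is scored as increase in GAL4-UAS reporter mRNA over DMSO, detected by fluorescent RT-PCR and capillary electrophoresis in HepG2 cells transiently expressing a RORg-Gal4 chimera, 24 h after dosing.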

[18] = read-out: Interleukin-8 (IL8), CXCL8 (gene 3576); assay: BSK_3C_IL8: BioMAP Diversity Plus: 3C Assay for Interleukin-8 (IL8) Biomarker Activity (AID 2283020); settings: primary human endothelial cells (HUVEC); actives raise or lower the signal
Outline: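 HUVEC, 3C stimulation; 24 h compound exposure; IL-8 read by ELISA; gain or loss of signal fitted relative to DMSO control.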

[19] = target: human Vitamin D Receptor (VDR), VDR (gene 7421) (UniProt P11473); assay: ATG_VDR_TRANS: Attagene TRANS-FACTORIAL HepG2 Assay for human Vitamin D Receptor (VDR) (AID 2283022; active = hit-call score of the fitted dose curve at least 0.9, where 1 is the maximum)
Outline: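 Fluorescence of labelled reporter cDNA fragments, resolved by capillary electrophoresis, gives mRNA induction after 24 h treatment of HepG2 cells carrying transfected Gal4-fusion reporter units. Activity is fitted in the positive direction with DMSO as baseline.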

Measured: AC50

Sequence of human Vitamin D Receptor (VDR), VDR (gene 7421) (P11473 whole entry, looked up, the tested form may be a part): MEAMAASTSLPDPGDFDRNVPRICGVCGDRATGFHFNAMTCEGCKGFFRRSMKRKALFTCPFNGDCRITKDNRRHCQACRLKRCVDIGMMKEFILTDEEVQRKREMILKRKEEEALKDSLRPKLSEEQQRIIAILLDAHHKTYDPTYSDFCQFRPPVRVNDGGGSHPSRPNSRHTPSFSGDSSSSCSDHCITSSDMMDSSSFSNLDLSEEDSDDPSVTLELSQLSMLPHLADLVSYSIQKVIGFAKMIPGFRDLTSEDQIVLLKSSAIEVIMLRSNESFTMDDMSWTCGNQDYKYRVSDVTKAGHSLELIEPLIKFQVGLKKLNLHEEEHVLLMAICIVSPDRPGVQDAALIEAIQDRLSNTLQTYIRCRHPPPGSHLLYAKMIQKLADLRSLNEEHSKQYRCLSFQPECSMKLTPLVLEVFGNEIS
Sequence of E-selectin (Homo sapiens) (P16581 whole entry, looked up): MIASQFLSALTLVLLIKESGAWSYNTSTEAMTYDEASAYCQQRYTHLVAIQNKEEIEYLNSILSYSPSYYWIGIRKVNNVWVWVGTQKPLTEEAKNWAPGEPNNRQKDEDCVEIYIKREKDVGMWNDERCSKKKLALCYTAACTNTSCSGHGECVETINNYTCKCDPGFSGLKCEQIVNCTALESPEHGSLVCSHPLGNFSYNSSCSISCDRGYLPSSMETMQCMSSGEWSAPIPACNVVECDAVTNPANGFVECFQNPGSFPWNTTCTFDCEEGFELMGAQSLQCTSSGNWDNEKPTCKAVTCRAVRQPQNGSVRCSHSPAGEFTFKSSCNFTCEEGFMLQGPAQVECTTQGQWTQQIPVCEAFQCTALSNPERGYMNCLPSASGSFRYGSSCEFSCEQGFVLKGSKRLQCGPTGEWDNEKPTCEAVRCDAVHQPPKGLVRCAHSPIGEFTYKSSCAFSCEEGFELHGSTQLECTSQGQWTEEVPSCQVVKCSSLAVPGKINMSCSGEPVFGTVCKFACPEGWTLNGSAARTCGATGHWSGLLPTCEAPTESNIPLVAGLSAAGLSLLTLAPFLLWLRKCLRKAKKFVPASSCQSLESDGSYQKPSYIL
Sequence of human Retinoid X Receptor beta (RXRb), RXRB (gene 6257) (P28702 whole entry, looked up, the tested form may be a part): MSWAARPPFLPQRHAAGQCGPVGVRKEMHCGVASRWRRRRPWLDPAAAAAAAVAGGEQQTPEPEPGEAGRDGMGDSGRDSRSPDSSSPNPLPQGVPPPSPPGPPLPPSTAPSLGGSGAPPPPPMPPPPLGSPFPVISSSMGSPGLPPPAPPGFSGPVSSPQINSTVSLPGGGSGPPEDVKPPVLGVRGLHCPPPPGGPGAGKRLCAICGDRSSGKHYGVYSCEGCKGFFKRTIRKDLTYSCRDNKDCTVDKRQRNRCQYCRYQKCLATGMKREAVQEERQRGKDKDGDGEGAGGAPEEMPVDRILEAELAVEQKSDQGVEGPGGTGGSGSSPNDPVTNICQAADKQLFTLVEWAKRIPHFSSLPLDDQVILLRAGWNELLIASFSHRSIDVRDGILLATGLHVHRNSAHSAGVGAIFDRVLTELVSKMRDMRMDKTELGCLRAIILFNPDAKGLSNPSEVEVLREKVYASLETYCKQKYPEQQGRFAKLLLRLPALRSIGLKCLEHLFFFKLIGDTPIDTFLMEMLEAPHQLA
Sequence of Retinoic acid receptor RXR-alpha (Homo sapiens) (P19793 whole entry, looked up, the tested form may be a part): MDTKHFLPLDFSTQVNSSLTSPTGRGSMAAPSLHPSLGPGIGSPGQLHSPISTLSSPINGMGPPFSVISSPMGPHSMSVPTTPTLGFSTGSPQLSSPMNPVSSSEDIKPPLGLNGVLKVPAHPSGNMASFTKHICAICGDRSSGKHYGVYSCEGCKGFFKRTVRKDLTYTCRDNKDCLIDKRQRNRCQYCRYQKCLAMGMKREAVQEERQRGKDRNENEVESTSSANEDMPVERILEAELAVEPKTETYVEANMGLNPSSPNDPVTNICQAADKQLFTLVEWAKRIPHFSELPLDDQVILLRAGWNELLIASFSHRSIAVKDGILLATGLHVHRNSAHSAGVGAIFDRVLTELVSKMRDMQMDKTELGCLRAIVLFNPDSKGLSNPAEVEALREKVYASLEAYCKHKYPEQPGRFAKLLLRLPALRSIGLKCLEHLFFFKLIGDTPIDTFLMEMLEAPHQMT
Sequence of human RAR-related Orphan Receptor gamma (RORg), RORC (gene 6097) (P51449 whole entry, looked up, the tested form may be a part): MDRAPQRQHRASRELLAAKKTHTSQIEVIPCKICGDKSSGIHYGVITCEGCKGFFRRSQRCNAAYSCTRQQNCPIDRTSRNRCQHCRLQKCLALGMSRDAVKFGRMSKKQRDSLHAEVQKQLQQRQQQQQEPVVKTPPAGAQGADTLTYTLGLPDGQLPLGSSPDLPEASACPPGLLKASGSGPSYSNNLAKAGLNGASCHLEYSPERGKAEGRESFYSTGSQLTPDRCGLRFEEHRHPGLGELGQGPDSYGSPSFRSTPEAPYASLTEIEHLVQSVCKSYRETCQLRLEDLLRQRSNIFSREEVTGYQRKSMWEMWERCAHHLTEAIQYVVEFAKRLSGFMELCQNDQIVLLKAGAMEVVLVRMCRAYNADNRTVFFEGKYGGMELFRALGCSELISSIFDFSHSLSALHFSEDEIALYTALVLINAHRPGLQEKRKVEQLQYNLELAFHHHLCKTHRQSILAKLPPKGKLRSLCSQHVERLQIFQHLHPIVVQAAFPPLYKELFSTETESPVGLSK

CCOC(=O)CC(SP(=O)(OC)OC)C(=O)OCC (configuration not stated)
not listed: [17] | [18] | [19]
inactive: all other assays above

S=C1NCCN1
active: [11] 39 µM
not listed: [1] | [9]
inactive: all other assays above

CCCOCC(=Nc1ccc(Cl)cc1C(F)(F)F)n1ccnc1
inactive: [1] | [2]
active: [3] 30.2 µM | [4] 33.5 µM | [5] 30.2 µM | [6] 24.9 µM | [7] 26.8 µM | [8] 35.1 µM | [10] 34 µM | [11] 20 µM | [12] 29.8 µM | [13] 29 µM | [14] 20 µM | [15] 35 µM | [16] 36.7 µM

C#CCC1=C(C)C(OC(=O)C2C(C=C(C)C)C2(C)C)CC1=O (configuration not stated)
active: [3] 36 µM | [5] 32.2 µM | [6] 20.6 µM | [7] 20 µM | [18] 30.7 µM | [9] 28.5 µM | [12] 31.6 µM | [13] 33.8 µM | [14] 18 µM
not listed: [17]
inactive: all other assays above

CC(Oc1cccc(Cl)c1)C(=O)O (configuration not stated)
not listed: [1] | [2] | [18] | [19]
inactive: all other assays above

CC(COc1ccc(Oc2ccccc2)cc1)Oc1ccccn1 (configuration not stated)
active: [7] 21 µM | [9] 20 µM
not listed: [1] | [2]
inactive: all other assays above

CN(C)C(=O)Nc1cccc(C(F)(F)F)c1
active: [11] 39 µM
not listed: [2] | [17] | [18] | [19]
inactive: all other assays above

CCOP(=O)(OCC)Oc1cc(C)nc(C(C)C)n1
active: [7] 20 µM | [11] 39 µM
not listed: [1] | [2] | [9] | [18] | [19]
inactive: all other assays above
